PrP UTR inh: inhibition of PrP 5' UTR reporter expression | cell-based PrP 5' UTR mRNA reporter, plate reader | inhibition, % (no concentration beside the values) | 0.35% of 340,000 active | AID 488862, 2010; in the data active = inhibition above about 52%; note: 0 = median of the neutral control wells
Mtb FBA inh: Mtb FBA enzyme inhibitors, primary screen, biochemical, fluorescence, strain H37Rv. Fructose-bisphosphate aldolase (Mycobacterium tuberculosis (strain ATCC 25618 / H37Rv)), …. purified M. tuberculosis FBA, fluorescence read-out. inhibition, % at 1 µM. 2.3% of 360,000 active; in the data active = inhibition above about 27%;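 note: 0% = vehicle and 100% = reference inhibitor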
Target sequence (P9WQA3 whole entry, looked up): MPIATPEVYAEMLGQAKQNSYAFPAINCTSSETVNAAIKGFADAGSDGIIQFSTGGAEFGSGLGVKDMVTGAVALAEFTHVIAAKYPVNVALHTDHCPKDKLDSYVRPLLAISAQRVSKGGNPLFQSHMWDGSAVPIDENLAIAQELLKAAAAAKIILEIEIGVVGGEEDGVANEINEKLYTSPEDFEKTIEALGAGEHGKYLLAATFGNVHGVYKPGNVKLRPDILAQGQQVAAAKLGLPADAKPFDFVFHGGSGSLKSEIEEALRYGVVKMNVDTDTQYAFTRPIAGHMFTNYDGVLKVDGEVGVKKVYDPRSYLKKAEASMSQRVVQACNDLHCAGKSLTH
PfHsp40 rescue: rescue of yeast from PfHsp40 toxicity, primary screen, S. cerevisiae, ATP luminescence; S. cerevisiae expressing PfHsp40, growth rescue; growth rescue, % at 12.5 µM; 0.68% of 340,000 active; AID 504582, 2011; in the data active = growth rescue above about 28%, passing the limit was not always enough;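 note: yeast W303a lacking pdr1 and pdr3 grown in galactose medium; growth measured after three days at 30 °C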
BJeLR lethal: MLPCN primary cell-based screen for lethality selective to Ras in HRASV12 cells | 0.17% of 300,000 active | inhibition, % (no concentration beside the values) | BJeLR (HRASV12) viability, CellTiter-Glo ATP luminescence, 48 h; in the data active = inhibition above about 50%
GDH-TPI inh: GDH-TPI coupling enzyme inhibitors, primary screen, artefact control for M. tuberculosis FBA inhibitor project, biochemical, absorbance, full deck | inhibition, % at 4.8 µM | GDH-TPI coupled enzyme counterscreen, NADH absorbance | 1.2% of 360,000 active; in the data active = inhibition above about 30%;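 note: 0% = DMSO wells and 100% = wells lacking the enzyme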
PrPC TRFRET: inhibitors of human cell surface prion protein PrPC, primary screen, cell-based, TR-FRET; TR-FRET read-out; inhibition, % at 13.8 µM; Major prion protein (Homo sapiens), P04156; 0.43% of 370,000 active; AID 720596, 2013; in the data active = inhibition above about 24%; note: 0% = median of the test wells and 100% = reference compound wells
* marks the source's active call; other numbers are inactive results; . = not tested or not shown; + = active, no number. Sampled rows, rich in hits. Any-hit rate of the full collection: about 4.5%.

SMILES	PrP UTR inh	Mtb FBA inh	PfHsp40 rescue	BJeLR lethal	GDH-TPI inh	PrPC TRFRET
O=C(O)c1ccc(C=NN2CCCCCC2)cc1	3.1	3.9	-0.9	.	35.9*	1.6
CC(C)Sc1nc(N)c2c3c(sc2n1)CN(C)CC3	-10.1	26.0	4.7	2.5	23.3	-6.6
COc1ccccc1N1CCN(C(=O)/C=C/c2ccc3c(c2)OCO3)CC1	-10.6	1.2	-0.4	-4.1	43.3*	3.3
COCCNC(=O)C1CCCN(Cc2ccc(C)cc2)CC1 (stereo unspecified)	.	-2.0	.	.	4.9	-6.9
CS(=O)(=O)N[C@@H]1C[C@@H]2O[C@H](CO)CC[C@@H]2O[C@@H]1CCc1ccc(-c2ccccc2F)cc1	.	.	.	.	.	5.3
O=C(O)COc1ccc(/C=N/NC(=O)/C(=C/C=C/c2ccccc2)NC(=O)c2ccccc2)cc1	-48.6	3.1	0.0	-12.2	54.7*	-11.3
CN(C)/C=N/c1sc2c(c1C#N)CC(C)(C)NC2(C)C	6.8	-0.4	-1.9	11.7	35.8*	-7.4
CC(C)(C)NC(=O)C(c1cccnc1)N(C(=O)c1cnc[nH]1)c1ccc(C(C)(C)C)cc1 (stereo unspecified)	.	.	.	.	.	16.3
Cc1nc2c(OCc3ccc(C(F)(F)F)cc3)cccn2c1N(C)CC1CC1	.	0.8	.	.	-1.3	14.5
CSCCC(NC(C)=O)C(=O)Oc1ccc2c3c(c(=O)oc2c1)CCCC3 (stereo unspecified)	-3.0	+	0.8	.	6.4	0.3
Cc1ccccc1CN1CCCCC(NC(=O)c2cc(-c3ccccc3)no2)C1=O (stereo unspecified)	.	.	.	.	.	-5.9
CCOc1ccc(CC2S/C(=N/N=C/c3ccco3)NC2=O)cc1 (stereo unspecified)	-14.0	-0.3	0.5	-0.2	30.5	1.6
C=CCC1c2cccc(C(=O)O)c2C(=O)N1c1cccc(OC)c1 (stereo unspecified)	-5.2	2.6	0.9	5.1	-2.8	8.8
C=C(c1ccccc1)c1ccc(N(C)C)cc1	-27.4	1.8	-0.3	-8.5	10.0	1.5
Cc1cccc(NC(=O)c2ccccc2O)c1C	-44.7	0.7	57.1*	6.6	-6.2	7.2
CN(C)c1ccc(C(=O)NCc2ccc3c(c2)OCO3)cc1	-7.3	1.8	-0.7	-13.1	4.3	-5.2
CCCCCN1CCCCC(NC(=O)C(C)(C)C)C1=O (stereo unspecified)	.	.	.	.	.	-1.7
Cc1nn(CCC#N)c2nc(-c3ccccc3)cc(C(F)(F)F)c12	-27.5	17.8	0.8	-2.4	9.9	-0.3
CC(C)c1ccc(/C=C2\SC(=O)N(CC(=O)NCCCn3ccnc3)C2=O)cc1	-47.4	1.6	-0.7	4.7	47.4*	-8.5
CCOC(=O)[C@]12CCCC=C1N(CCCOC)C(=O)[C@@H]2CC(=O)NCc1cccc(C(F)(F)F)c1	.	.	.	.	.	-2.8
O=C(N/N=C/c1ccc([N+](=O)[O-])o1)c1cc(-c2cccc(Br)c2)nc2ccccc12	-23.3	-2.7	1.2	1.3	39.2*	-5.2
c1cn2c(Nc3ccc4c(c3)OCCO4)c(-c3ccc(N4CCOCC4)cc3)nc2cn1	-21.1	1.5	1.4	2.0	40.0*	5.2
Cc1ccc(CN2CCSc3ccc(C(=O)NCCCN4CCOCC4)cc32)cc1	-6.1	162.0*	-1.4	10.8	8.6	4.9
C=C(C)COc1ccc2c(C)c(CC(=O)N3C[C@H]4C[C@@H](C3)c3cccc(=O)n3C4)c(=O)oc2c1C	-10.9	124.5*	0.0	-15.8	12.5	2.5
COCC1CCCCN1Cc1cn[nH]c1-c1ccc2cc(OC)ccc2c1 (stereo unspecified)	-16.5	0.8	-0.1	-10.1	-3.9	0.5
SMILES	PrP UTR inh	Mtb FBA inh	PfHsp40 rescue	BJeLR lethal	GDH-TPI inh	PrPC TRFRET
CCc1ccc[n+](-c2[nH]c(=O)sc2/C=N/N=C(\[O-])c2cccnc2)c1	-0.2	-4.6	-1.0	0.3	38.7*	-8.2
CC(=O)Oc1ccc2c3c(c(=O)oc2c1)CCCC3	-12.7	194.9*	-0.3	-13.9	1.7	6.4
CCCCCCCCn1c(=O)c(C(=O)OC)c(N)c2ccccc21	.	2.4	.	-11.7	-10.9	10.9
Cc1c(C)c2cc(Cl)c(O)c(CN3CCCC(C)C3)c2oc1=O (stereo unspecified)	3.2	+	-0.8	-1.3	8.2	-8.0
O=C(/C=C/c1ccccc1)Nc1nc(-c2ccncc2)cs1	-26.1	0.0	-0.4	0.8	37.8*	-7.8
O=C(Nc1ccc2nc(-c3cccs3)c(-c3cccs3)nc2c1)NC1CC1	-5.7	9.6	-1.3	7.1	32.1*	-4.0
COc1ccc(CNC2CCC23CCC(c2ccccc2)CC3)cc1OC (stereo unspecified)	.	.	.	.	.	-2.3
